# ChEMBL document CHEMBL3988442, “University of Dundee, Small-Polar-MMV Screening Library” (2021)
# Molecular target: AMP-activated protein kinase, AMPK (Homo sapiens) (UniProt P54646+O43741+P54619+Q9UGJ0+Q9Y478+Q13131+Q9UGI9)
# Assay: AMP-dependent Kinase enzyme assay. An in vitro enzyme assay that detects ADP turnover that is directly proportional to AMPK activity. This uses naive AMPK that is activated during the assay with MK-8722
# Format: functional
# Set-up: scale not given: direction of the effect not stated beside the values
# Conditions: 30 µM
row,Structure (SMILES),Percent Effect
1,CC(NCc1cccc(COC2CCCC2)c1)c1cnn(C)c1 (centres undefined),3.6%
2,COc1c(C)cnc(CN2CCCC2c2noc(C)n2)c1C (centres undefined),-12%
3,CNc1ccc(C2CN(c3cc(C)nc(N)n3)CCO2)nc1 (centres undefined),17.3%
4,CC(C)N(C)S(=O)(=O)c1ccc2c(c1)CCN(C(=O)c1ccccn1)C2,-446%
5,CC(C)[C@]1(O)CN(C(=O)C2(Cn3cccn3)CC2)C[C@H]1C,-3.27%
6,CC(C)(C)NC(=O)CN1CCNCC1,1.56%
7,Nc1nccc(N2CCC(c3cc(Cc4ccccc4)n[nH]3)CC2)n1,4.14%
8,O=C(Cc1nc(-c2ccncc2)n[nH]1)NCCCN1CCOCC1,-0.0149%
9,Cc1cccc(C2(CNC(=O)c3ccnc(N(C)C)c3)CCOCC2)c1,-0.987%
10,COC(=O)c1ccoc1CN(C1CC1)C1CCS(=O)(=O)C1 (centres undefined),7.17%
11,Cc1noc(C)c1C(=O)N[C@@H]1CCC[C@@H](Oc2ccccc2)[C@@H]1O,19.1%
12,COC(=O)c1ncccc1N1CCCCC1,2.81%
13,Cc1n[nH]c(C)c1NC(=O)NCc1ccccn1,-10.3%
14,Cc1cc(C(=O)N2CCNC(=O)C2)c(C)n1CC(F)(F)F,1.02%
15,COc1coc(CN2CCCC3(CCC(=O)N(C4CC4)C3)C2)cc1=O (centres undefined),-2.13%
16,COc1ccc(Cc2nnc(NC(=O)C3CC34CCC4)s2)cc1OC (centres undefined),4.1%
17,CCOCCNCc1cc(O)c2cc(C)ccc2n1,-3.23%
18,Cn1ccc(C(=O)N2CCCC2c2cc(CO)[nH]n2)n1 (centres undefined),20.7%
19,CC(C)c1cc(NC(=O)Cn2ccc(=O)c3ccccc32)[nH]n1,4.99%
